The source of these data is PubChem BioAssay.

Each structure is given as a SMILES string. Where “and” joins values, the source holds several entries; their conditions need not be identical. Identical values can stand only once. Records with an inconclusive call do not appear. More than one record can exist for a structure, and the calls need not agree. Calls of active or inactive are those of the source. Unless noted, no stated cut-off is given here; in the data, active means inhibition above about 80%; inactive means the rest.

A short description of experiment [1]: growth inhibition of DIPG cells – cell-based, MIPE5.0 library, qHTS (AID 1347068; cut-off not given, nearly all actives have IC50 up to about 30 µM). The settings on record: SU-DIPG-XXV viability.
The nature of experiment [2]: JHH-DIPG-1 glioma cell viability, MIPE5.0 library, CellTiter-Glo luminescence, qHTS (AID 1347067; cut-off not given, nearly all actives have AC50 up to about 26 µM;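 further: cells exposed to compound for 48 hours before readout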). The settings on record: JHH-DIPG-1 glioma viability, CellTiter-Glo ATP luminescence. In general terms: ATP-based viability assays read luminescence as a measure of living cells.
A short description of experiment [3]: viability loss with induced miR-34 in A549 – imaging, A549 dox-inducible miR-34, nuclei and caspase counts, primary screen (AID 1347080;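 active means compounds whose cell count with miR-34 switched on is under 0.7 times the count with it off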). The settings on record: A549 miR-34 inducible, Hoechst nuclei count, 48 h.
The nature of experiment [4]: MELAS cybrid and Rieske KO viability enhancers – cell-based, MELAS cybrids, Rieske KO mouse fibroblasts, CellTiter-Glo, primary screen (AID 1508586;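 active means mean z-score across replicates of 1.96 or higher in either the MELAS or the Rieske mutant cell line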;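 further: z relative to plate mean and SD of compound and empty wells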). The following applies: low glucose.
Experiment [5] is described as follows: viability loss in pontine glioma line – cell-based, SU-DIPG-XXV, MIPE5.0, CellTiter-Glo, qHTS, dose response (AID 1347065; cut-off not given, nearly all actives have AC50 up to about 26 µM;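 further: cells exposed to compound for 48 hours before ATP readout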). The following applies: CellTiter-Glo ATP luminescence.
Experiment [6] can be described thus: growth inhibition, single agent or in combination, cell-based, chromothripsis tumors, cisplatin or BGB combos (AID 1671449).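 Further: cells exposed for 96 hours; 0% = vehicle DMSO and 100% = killing by high DMSO.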 The settings on record: LFS_MB_P medulloblastoma cells.
Experiment [7] is described as follows: growth inhibition, single agent and combos, cell-based, chromothripsis tumors, cisplatin or BGB combos (AID 1671450).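 Further: cells exposed to compound for four days; 0% = vehicle DMSO and 100% = cell killing by high DMSO.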 The settings on record: HDN33 neuroblastoma cells, stronger effect = higher value.
Experiment [8] is described as follows: growth inhibition, single agents and combos, ICB984, cell-based, cisplatin or BGB combos, synergistic combos for chromothripsis tumors (AID 1671451; call rule not given here;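 further: cells exposed for 96 hours before readout; 0% = vehicle DMSO and 100% = killing by high DMSO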). The settings on record: ICB984 medulloblastoma cells, drug combinations, stronger effect = higher value.
Experiment [9] is described as follows: growth inhibition, single agents and combos, LFS_MB_1R, cell-based, cisplatin or BGB combos, synergistic combos for chromothripsis tumors (AID 1671452).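 Further: cells exposed for 96 hours before readout.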 The following applies: LFS_MB_1R medulloblastoma cells, stronger effect = higher value.
The nature of experiment [10]: growth inhibition, single agents and combos, HTB85, cell-based, BGB or cisplatin IC20 combos, synergistic combos for chromothripsis tumors (AID 1671453).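 Further: cells exposed for 96 hours before readout; 0% = vehicle DMSO and 100% = high DMSO killing control.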 The following applies: HTB85 osteosarcoma cells, drug combinations, stronger effect = higher value.
The nature of experiment [11]: growth inhibition, single agents and combos, CRL2098, cell-based, BGB or cisplatin IC20 combos, synergistic combos for chromothripsis tumors (AID 1671454).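 Further: cells exposed for 96 h before readout; 0% = vehicle DMSO and 100% = killing by high DMSO.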 The following applies: CRL2098 osteosarcoma cells, drug combinations, stronger effect = higher value.
The nature of experiment [12]: growth inhibition, single agents and combos, HD-MB03, cell-based, BGB or cisplatin IC20 combos, synergistic combos for chromothripsis tumors (AID 1671455; in the data active means inhibition above about 83%;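 further: 0% = vehicle DMSO and 100% = high DMSO as cytotoxic control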). The settings on record: HD-MB03 medulloblastoma cells, stronger effect = higher value.
Experiment [13] can be described thus: growth inhibition, single agents and combos, UWB1.289, cell-based, BGB or cisplatin combos, synergistic combos for chromothripsis tumors (AID 1671456).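 Further: cells exposed to compound for four days; 0% = vehicle DMSO and 100% = killing by high DMSO.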 The settings on record: UWB1.289 ovarian carcinoma cells, stronger effect = higher value.
Experiment [14] is described as follows: growth inhibition, single agents and combos, LFS_MB_2R, cell-based, cisplatin combos, synergistic combos for chromothripsis tumors (AID 1671457).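 Further: cells exposed to compound for four days before readout.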 The following applies: LFS_MB_2R medulloblastoma cells, stronger effect = higher value.
Experiment [15] is described as follows: growth inhibition, MDA-MB-436, cell-based, BGB or cisplatin combos, synergistic combos for chromothripsis tumors (AID 1671458; call rule not given here;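 further: cells exposed for 96 hours; 0% = vehicle DMSO and 100% = killing by high DMSO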). The settings on record: MDA-MB-436 breast carcinoma growth inhibition, drug combinations, stronger effect = higher value.
The nature of experiment [16]: UWB1.289_BRCA1 ovarian cancer growth, cell-based, BGB or cisplatin combinations (AID 1671459). The settings on record: UWB1.289 BRCA1 ovarian carcinoma, drug combinations, stronger effect = higher value.
A short description of experiment [17]: drug combination toxicity in non-malignant astrocytes – cell-based, BGB or cisplatin IC20 combos, cytotoxicity control for chromothriptic childhood tumor combination screen (AID 1671460).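 Further: cells exposed to compounds for 96 hours before viability readout; 0% = vehicle and 100% = killing control.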 The following applies: Human astrocytes, viability inhibition, drug combinations, at 0.5 µM, stronger effect = higher value.
The nature of experiment [18]: BT084 cell growth, single and combined drugs, ICGC_MB145, cisplatin and BGB IC40 combos (AID 1671461).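 Further: cells exposed to drugs for 96 hours; 0% = vehicle DMSO and 100% = high DMSO full killing control.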 The settings on record: BT084 medulloblastoma cells, drug combinations, stronger effect = higher value.
A short description of experiment [19]: RCMB18 cell growth, single agent and combined, cisplatin and BGB IC40 combos (AID 1671462).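 Further: cells exposed to compound for four days.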 The following applies: RCMB18 medulloblastoma cells, stronger effect = higher value.
The nature of experiment [20]: CRL1545 cell growth, single agent and combined, cisplatin and BGB IC20 combos (AID 1671464).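 Further: cells exposed to compound for 96 hours before readout; 0% = vehicle DMSO and 100% = high DMSO killing control.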 The following applies: CRL1545 osteosarcoma cells, stronger effect = higher value.
The mark [21] stands for this setting: stronger effect = lower value, cell number ratio, induced over uninduced.
The mark [22] stands for this setting: measured here: relative caspase fold change +Dox/-Dox.
Where [23] appears, read: measured here: total cells with miR-34 induction, stronger effect = lower value.
Setting [24] is: measured here: total cells without miR-34 induction.
Where [25] appears, read: MELAS cybrid survival, CellTiter-Glo 48 h, stronger effect = higher value.
[26] abbreviates: Rieske KO mouse fibroblast survival, CellTiter-Glo 72 h.
Setting [27] is: measured here: combination with BGB IC40, at 0.05 µM.
[28] abbreviates: measured here: with BGB IC20 combination, at 0.5 µM.
[29] abbreviates: measured here: with cisplatin IC20 combination, at 0.5 µM.
Setting [30] is: measured here: combination with cisplatin, at 0.5 µM.
Where [31] appears, read: measured here: combination with cisplatin, at 5 µM.

Turning to `CC(C)(C)S(=O)(=O)c1ccc2nccc(Nc3n[nH]c4ccc(F)cc34)c2c1`, the compound was classed as inactive in experiment [1].
On to `COC1CC(C(=O)c2ccc3c(N)ncc(-c4ccc(-c5cnn(C)c5)cc4)c3n2)C1` (stereo not given), for which the call in experiment [2] and in [1] was inactive.
In the case of `Cn1cc(-c2cnn3c(N)c(Br)c(C4CCCNC4)nc23)cn1` (stereo not given), in experiment [2], the result was inactive. Besides, the fold change in [3] (setting [21]) was 0.949 (inactive); in [3] (setting [22]) it was 0.873. The cell count in experiment [3] (setting [23]) is 6160; in experiment [3] (setting [24]) it was 6490. In addition, the z-score was 0.0709 (inactive) in experiment [4] (setting [25]) and -0.322 in [4] (setting [26]).
Usually AC50 stands for the concentration at which the activity in the assay is half-maximal. By inhibition is commonly meant the change of the read-out against control, counted positive when it falls. Turning to `CNCc1ccc(-c2cc(-c3nc(-c4ccc(S(=O)(=O)C(C)C)cc4)cnc3N)on2)cc1`, the AC50 in experiment [5] is 6.61 µM (active). Further, the fold change in experiment [3] (setting [21]) is 1.09 (inactive); in [3] (setting [22]) it was 0.389. Also, the cell count in [3] (setting [23]) is 2400; in experiment [3] (setting [24]), 2210. The values for the z-score in [4] (setting [25]) and in experiment [4] (setting [26]) were 2.18 (active) and -0.548, respectively. The inhibition was -32.1% (inactive) and 15.3% (inactive) in experiment [6] (at 0.5 µM, stronger effect = higher value); 12.2% and -16.2% in [6] (measured here: combination with BGB IC20, at 0.005 µM); 9.32% and -55% in experiment [6] (measured here: combination with BGB IC40, at 0.005 µM); -2.44% and -42.7% in experiment [6] (setting [27]); -68.5% and 16.4% in experiment [6] (measured here: combination with cisplatin, at 0.5 µM, stronger effect = higher value); 96.1% and -3.93% in [6] (measured here: combination with cisplatin, at 5 µM, stronger effect = higher value). In addition, the inhibition in experiment [7] (BGB combo, at 5 µM) is 99.9% and 91.5%; in experiment [7] (at 0.5 µM) it was 81% (active) and 55% (inactive); in experiment [7] (cisplatin combo, at 5 µM), 99.7% and 98.8%; in experiment [7] (setting [28]), 74.7% and 52.8%; in experiment [7] (setting [29]) it was 84.9% and 61.2%; in [7] (single agent, at 5 µM), 99.6% and 97.3%. The inhibition was 10% and -1.43% in experiment [8] (BGB IC20 combo, at 0.005 µM); 46.6% and 13% in experiment [8] (BGB IC40 combo, at 0.005 µM); 102% in experiment [8] (BGB IC40 combo, at 0.05 µM); -9.05% (inactive) and -13.1% (inactive) in experiment [8] (at 0.5 µM); 102% and 103% in experiment [8] (cisplatin combo, at 0.05 µM); -4.28% and -29.4% in [8] (cisplatin combo, at 0.5 µM). The inhibition in [8] (cisplatin combo, at 5 µM) is 0.208% and -7.66%; in [8] (measured here: 5 uM single agent, at 5 µM) it was 4.2% and -17.2%; in experiment [9] (at 0.5 µM), -10.6% (inactive) and -30.6% (inactive); in [9] (setting [27]), -16.3% and -24.4%; in experiment [9] (setting [30]), -6.99% and -51.5%; in [9] (setting [31]) it was 103% and 92%. The inhibition in experiment [10] (at 0.5 µM) is 67.2% (inactive) and 53.2% (inactive); in [10] (measured here: with BGB IC20, at 0.5 µM) it was 67.9% and 66.3%; in experiment [10] (measured here: with BGB IC20, at 5 µM), 99.8% and 98.3%; in [10] (measured here: with cisplatin IC20, at 0.5 µM), 78.5% and 60.7%; in experiment [10] (measured here: with cisplatin IC20, at 5 µM), 99.8% and 88.8%; in [10] (single agent, at 5 µM), 99.8% and 79%. Besides, the inhibition in experiment [11] (at 0.5 µM) is 45.2% (inactive) and 30% (inactive); in experiment [11] (measured here: combination with BGB at IC20, at 0.5 µM) it was 27% and 27.5%; in experiment [11] (measured here: combination with cisplatin at IC20, at 0.5 µM) it was 60.9% and 31.3%; in experiment [12] (at 0.5 µM), 87.3% (active) and 58.6% (inactive); in experiment [12] (measured here: combo with BGB at IC20, at 0.5 µM), 82.9% and 61.6%; in experiment [12] (measured here: combo with cisplatin at IC20, at 0.5 µM) it was 96.2% and 87.4%. For the same compound, the inhibition in experiment [13] (at 0.5 µM) was 83% (active) and 72.2% (inactive); in [13] (measured here: inhibition with BGB combination, at 0.05 µM), 7.96% and -9.18%; in experiment [13] (measured here: inhibition with cisplatin combination, at 0.05 µM) it was 41.3% and 1.85%; in experiment [14] (at 0.5 µM), 13.8% (inactive) and -20% (inactive); in experiment [14] (setting [30]) it was 29.2% and -5.7%; in experiment [14] (setting [31]), 104% and 53.6%. Besides, the inhibition was 55.5% (inactive) and 36% (inactive) in experiment [15] (at 0.5 µM); 34.5% and 11.4% in experiment [15] (measured here: BGB combination, at 0.5 µM); 82.1% and 63.6% in experiment [15] (measured here: BGB combination, at 5 µM); 76.4% and 54% in [15] (measured here: cisplatin combination, at 0.5 µM); 109% and 82.4% in [15] (measured here: cisplatin combination, at 5 µM); 101% and 97.7% in [16] (BGB combination, concentration series, at 5 µM). In addition, the inhibition is 90.3% (active) and 82.2% (active) in [16] (at 0.5 µM); 84.8% and 106% in experiment [16] (cisplatin combination, concentration series, at 5 µM); -32% (inactive) and -35.2% (inactive) in experiment [17]; -34.1% and -25.6% in experiment [17] (measured here: combo with BGB IC20); -44.2% and -41.4% in experiment [17] (measured here: combo with cisplatin IC20); 29.8% (inactive) and 12.8% (inactive) in experiment [18] (at 0.5 µM). Besides, the inhibition is 27.7% and 16.2% in experiment [18] (cisplatin combination, at 0.5 µM); 109% and 105% in experiment [18] (cisplatin combination, at 5 µM); -22.6% and -25.3% in experiment [18] (measured here: BGB IC40 combination 0.05 uM, at 0.05 µM); 107% and 108% in experiment [18] (single agent, at 5 µM); 31.8% (inactive) and 0.94% (inactive) in experiment [19] (at 0.5 µM); 104% and 103% in [19] (cisplatin combo, at 5 µM). Moreover, the inhibition in experiment [19] (measured here: BGB IC40 combination, at 0.05 µM) was 11.9% and -20.4%; in experiment [19] (setting [30]), 38.1% and -11.6%; in experiment [19] (single agent, at 5 µM), 101%; in experiment [20] (at 0.5 µM), 95% (active) and 91% (active); in experiment [20] (setting [28]), 91.2% and 85.8%; in experiment [20] (setting [29]), 96.8% and 93.6%. Also, the inhibition is 35.3% and -10.3% in experiment [20] (single agent, at 0.05 µM); 99.8% and 99.5% in experiment [20] (single agent, at 5 µM).
